The values that follow come from PubChem BioAssay (Tox21).

Results filed as inconclusive are left out. Activity calls are given as the source filed them. Calls come from the whole dose curve; as a rule, active = well fitted activation curve with a large enough effect in the signal ratio in the repeat runs (not every such curve was filed as active); inconclusive = weak or mixed curves; inactive = flat fitted curve, though single readings scatter; the % refers to the signal ratio.

The assay is described as follows: qHTS assay to identify small molecule agonists of the hypoxia (HIF-1) signaling pathway (AID 1224846). As to conditions: HRE-bla ME-180 cells, beta-lactamase ratio, 17 h; series mostly up to 76.8 µM. The gist of the method:
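Steps: seed ME-180 HRE-bla cells (2,000/well, 0.5% dialyzed FBS); incubate 5 hrs at 37C; pin-transfer compounds or DMSO; incubate 17 hrs; add LiveBLAzer B/G substrate CCF4-AM; measure reporter activation by FRET.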
In general terms: Quantitative high-throughput screening tests each substance at several concentrations.
`O=C(/C=C/c1ccc(O)c(O)c1)O[C@@H]1C[C@@](OC(=O)/C=C/c2ccc(O)c(O)c2)(C(=O)O)C[C@@H](O)[C@@H]1O`: the result was inactive.

Turning to `CC(C)(c1ccccc1)c1ccccc1`, the result was inactive.

For the molecule `Cc1cccc(O)c1N`, the outcome was inactive.

In the case of `CC1(C)S[C@@H]2[C@H](NC(=O)C(c3ccccc3)S(=O)(=O)O)C(=O)N2[C@H]1C(=O)O` (some centres not stated), the outcome was inactive.

For `CC(=O)Nc1ccc(C)cc1C`, the outcome was inactive.

For `NC(=O)c1ccncc1`, the outcome was inactive.

As to `O=C(Cn1ccnc1[N+](=O)[O-])NCCO`, the outcome was inactive.

`CC1CC(C)C(=O)C1=O` (configuration not stated): the outcome was inactive.

In the case of `CC(=O)c1cc2ccccc2s1`, the result was inactive.

Regarding `Cc1cscn1`, the outcome was inactive.

Consider `Brc1cc(Br)c(Oc2cc(Br)c(Br)cc2Br)cc1Br`, for which the outcome was inactive.

For `CCCCCC[C@@H](O)C/C=C\CCCCCCCC(=O)O`, the result was inactive.

Regarding `OC1(c2ccccc2)CCNCC1`, the result was inactive.

Turning to `CCOC(=O)c1ccc(O)c(O)c1`, the outcome was inactive.

On to `C=C/C(C)=C/C/C=C(\C)CCC=C(C)C`, for which the result was inactive.

For the molecule `CCC(C)(C)OC`, the result was inactive.

On to `Cc1ccccc1S`, for which the outcome was inactive.

Take `O=[N+]([O-])c1ccc(Nc2ccc(Nc3ccccc3)c(S(=O)(=O)O)c2)c([N+](=O)[O-])c1`: the outcome was inactive.

On to `Clc1ccc(Nc2nnc(Cc3ccncc3)c3ccccc23)cc1`, for which the result was inactive.

With `O=C=Nc1cccc(C(F)(F)F)c1`, the result was inactive.

As for `CCCCC(CC)CN` (configuration not stated), the result was inactive.

Take `OCCOCC#CCOCCO`: the outcome was inactive.

Turning to `CC(C)(C)CC(=O)OCC(=O)[C@@]1(O)CC[C@H]2[C@@H]3CCC4=CC(=O)C=C[C@]4(C)[C@H]3[C@@H](O)C[C@@]21C`, the result was inactive.

In the case of `COc1ccc(OC(=O)N(CC(=O)O)Cc2ccc(OCCc3nc(-c4ccccc4)oc3C)cc2)cc1`, the outcome was inactive.

Consider `O=C(O)C[C@H](NC(=O)OCc1ccccc1)C(=O)O`, for which the outcome was inactive.

For the molecule `c1ccc2sc(SN(C3CCCCC3)C3CCCCC3)nc2c1`, the result was inactive.

Turning to `COc1ccccc1N1CCN(CCCCNC(=O)c2ccc(-c3ccc(C(C)=O)cc3)cc2)CC1`, the result was inactive.

For `c1csc(SSc2cccs2)c1`, the outcome was inactive.

With `CCC1NC(=O)c2cc(S(N)(=O)=O)c(Cl)cc2N1` (configuration not stated), the outcome was inactive.

On to `CCOc1ccccc1O[C@H](c1ccccc1)[C@H]1CNCCO1`, for which the outcome was inactive.

As for `C/C=C\C/C=C/CCCCCCCCOC(C)=O`, the outcome was inactive.

As to `COC(=O)CS`, the result was inactive.
